Peg3 promoter: inhibitors of Peg3 promoter | HeLa PEG-Prom luciferase reporter, luminescence, overnight | inhibition, % at 20 µM | 1.7% of 360,000 active | AID 588405;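 active = inhibition of at least 50% at 20 µM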
KKLEB cytotox: CF airway cell cytotoxicity counter-screen; KKLEB CF airway cells viability, ATPlite luminescence, overnight; hits give low values; cells stimulated with P. aeruginosa culture filtrate; AID 602141; 0.36% of 360,000 active; activity change (cytotoxicity), % at 5 µM;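 active = corrected activity change at or below -50% at 5 µM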
TWEAK Fn14 block: TWEAK-Fn14 signaling inhibition | TWEAK-stimulated Fn14 reporter cells, luciferase luminescence, 8 h | inhibition, % at 10 µM | 2% of 360,000 active | AID 1159606; in the data active = inhibition above about 50%
CF NFkB inh: blocks PAF-induced NF-kB reporter in cystic fibrosis cells. inhibition, % at 5 µM. AID 588850. 0.86% of 360,000 active. KKLEB NF-kB-GFP reporter, GFP fluorescence overnight;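 active = at least 50% inhibition at 5 µM, scaled per plate between neutral and stimulator controls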;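 also: PAF is a Pseudomonas aeruginosa culture filtrate used as stimulus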
HIF-2a inh: blocks HIF-2a reporter activity; 786-0 RCC cells HIF-2a reporter, luciferase luminescence, overnight; inhibition, % at 18.8 µM; 0.72% of 360,000 active; AID 624352;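 active = inhibition of the luminescence signal of 40% or more relative to plate controls, in a single-dose primary screen at 18.75 µM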
TROY signal inh: blocks TROY-dependent signaling in reporter cells; Q293 LMP1-TROYcd NF-kB luciferase reporter, 4 h; inhibition, % at 10 µM; 0.98% of 360,000 active;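 active = compounds whose plate-normalised and pattern-corrected inhibition of the luciferase reporter signal at the single screening dose is 50% or more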
Mdm2 MdmX conf: confirmation of inhibitors of human Mdm2/MdmX interaction, set 2. shares compounds with HIF-2a inh. SaOS-2 split-luciferase Mdm2/MdmX complementation, luminescence. inhibition, % at 8 µM. 99% of 740 active;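 active = mean inhibition of the luminescence signal across two replicates at or above 26 percent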
HIF-2a conf: confirmation of HIF-2a inhibitors; shares compounds with HIF-2a inh; 786-0 RCC cells, HIF-2a luciferase reporter luminescence, overnight; inhibition, % at 18.8 µM; 56% of 1,800 active;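 active = mean inhibition across four replicates of at least 40 percent at the single tested concentration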
HIF-1a counter: counter-screen for HIF-2a inhibitors: HIF-1a inhibition in MiaPaCa-2 cells | shares compounds with HIF-2a inh | MiaPaCa-2 HIF-1a luciferase reporter, desferoxamine, overnight | inhibition, % at 18.8 µM | 72% of 1,800 active | AID 651589;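 active = mean inhibition of the reporter signal across four replicates at the single tested dose of 50% or more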
A number is an active result; n = inactive; x = not tested or not shown. An excerpt weighted towards active compounds, which were near 4% of everything screened.

SMILES	Peg3 promoter	KKLEB cytotox	TWEAK Fn14 block	CF NFkB inh	HIF-2a inh	TROY signal inh	HIF-2a conf	HIF-1a counter	others
CC(C)(C)c1cc(/C=N/O)cc(C(C)(C)C)c1O	n	n	53.7	n	42.8	n	n	n
CN1CCN(C2CC(=O)N(c3ccc4c(c3)OCCO4)C2=O)CC1 (configuration not stated)	n	n	n	n	n	n	x	x
CCc1ccc(NC(=O)COc2ccc(/C=C(/C#N)c3nc4ccccc4[nH]3)cc2OC)cc1	57	n	n	n	n	n	x	x	Mdm2 MdmX conf=89
CC(=O)N(C(C)=O)c1ccc(Oc2ccc(Oc3ccc(N(C(C)=O)C(C)=O)cc3)cc2)cc1	n	n	n	n	68	n	87	n
COc1cc2ccccc2nn1	n	n	n	n	n	n	x	x
CC(=O)Nc1ccc(CN(C)c2c(C)nc3ccc(C(=O)N4CCN(c5ccccc5)CC4)cn23)cc1	n	n	n	n	n	n	x	x
Cc1cc(C)c2cc3c(N)c(C(=O)Nc4c(C)[nH]c(=O)[nH]c4=O)sc3nc2c1	n	n	66.1	n	69.2	n	n	65.7
CCCCN(C(C)=O)c1c(CC)nc2ccc(C(=O)NCCc3ccccn3)cn12	n	n	n	n	n	n	x	x
CCOc1ccc(OCc2ccc(C(=O)O)o2)cc1	n	n	52	n	42	n	n	n
Cn1cnc([N+](=O)[O-])c1S(=O)(=O)Oc1cccc2ccccc12	105	-79	67	86	83	74	n	66
CCOC(=O)C1(C)CCCN(C(=O)c2cc(OC)c(OC)c(OC)c2)C1 (configuration not stated)	n	n	n	n	n	n	x	x
O=c1[nH]c(C(F)(F)C(F)(F)C(F)(F)F)no1	n	n	n	n	n	n	x	x
Cc1nnc(SCC(=O)NC2CC2)s1	n	n	n	n	n	n	x	x
COc1ccc(CC(=O)Nc2nnc(CC(C)C)s2)cc1S(=O)(=O)N1CCOCC1	n	n	n	n	n	n	x	x
O=C(O)c1cc(S(=O)(=O)Nc2ccc3c(c2)OCCO3)c(Cl)cc1Cl	n	n	91	n	42	83	54	71
CCCCCc1c(-c2cccc(OC)c2)ncn1CCc1ccccc1OC	x	x	n	x	n	n	x	x
N=c1oc2cc(O)ccc2cc1C(=O)Nc1ccc(Cl)cc1	n	n	n	n	n	n	x	x
N#Cc1c(NC(=O)c2ccccc2)sc2c1CCCCC2	n	n	n	n	n	n	x	x
COc1ccc(C(C(=O)NC2CCCC2)n2c(CSCCOc3ccccc3)nc3ccccc32)cc1 (configuration not stated)	x	x	x	x	43	x	74	63
COc1ccc(C(=O)/C=C2/C(=O)Nc3ccccc32)cc1OC	n	n	n	n	40	n	42	n
COc1ccc(CNC(=O)c2ccc(-c3ccccc3)cc2)cc1	n	n	n	n	n	n	x	x
Cn1nc(C(F)(F)F)c2cc(C(=O)Nc3ccc(F)cc3)sc21	n	n	n	n	n	n	x	x
CC(C)Nc1ccc(Nc2ccnc3cc4ccccc4cc23)cc1	108	n	n	n	55	n	x	x	Mdm2 MdmX conf=103
O=C(NCCC1CCCCN1S(=O)(=O)c1ccc(F)cc1)C(=O)NCc1ccncc1 (configuration not stated)	n	n	n	n	43	n	n	n
